Compounds with a hit are over-represented: about 2.9% of the library has one in this group of screens.
Smad3 FoxH1 inh = Smad3 (human) transcription factor binding inhibition | TR-FRET Smad3/Dy647-FoxH1 peptide binding, europium anti-His | 88,000 compounds, 0.29% hits | P84022 | inhibition, % at 25 µM;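 active means compounds that reduce the energy-transfer binding signal between the protein and its labelled peptide by more than half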;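 further: 0% = Smad3 plus labelled peptide maximal FRET and 100% = peptide-only background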
ERa coact pot = ER-alpha (human) coactivator binding potentiation. P03372. TR-FRET ERalpha-LBD/SRC-Cy5 coactivator binding, 2 h; 100 = basal binding, no effect. coactivator binding (% of control), % at 25.6 µM. 86,000 compounds, 1.3% hits. AID 639; in the data active means activity above about 200%;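 further: binding measured in presence of low estradiol as agonist stimulus; 0% = peptide alone without receptor and 100% = receptor with peptide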
Target sequence (P03372 whole entry, looked up, the tested form may be a part): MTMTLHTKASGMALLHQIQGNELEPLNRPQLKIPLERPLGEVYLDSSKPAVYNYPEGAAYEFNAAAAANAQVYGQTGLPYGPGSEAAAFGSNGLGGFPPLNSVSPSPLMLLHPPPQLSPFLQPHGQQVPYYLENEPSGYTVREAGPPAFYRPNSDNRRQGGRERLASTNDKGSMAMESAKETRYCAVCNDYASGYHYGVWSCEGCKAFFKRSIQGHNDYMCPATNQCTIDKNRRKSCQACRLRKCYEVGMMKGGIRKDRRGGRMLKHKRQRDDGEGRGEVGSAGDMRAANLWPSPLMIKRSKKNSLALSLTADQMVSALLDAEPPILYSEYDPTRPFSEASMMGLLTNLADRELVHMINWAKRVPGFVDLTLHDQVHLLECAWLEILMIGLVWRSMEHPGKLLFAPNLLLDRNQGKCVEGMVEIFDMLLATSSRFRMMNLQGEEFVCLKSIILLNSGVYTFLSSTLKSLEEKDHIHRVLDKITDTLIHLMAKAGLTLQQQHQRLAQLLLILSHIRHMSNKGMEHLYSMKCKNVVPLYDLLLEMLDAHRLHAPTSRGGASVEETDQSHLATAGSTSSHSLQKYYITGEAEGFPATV
MRP-1 activ = activates MRP-1; H69AR cells + doxorubicin, viability rescue, CellTiter-Glo; viability increase, % at 10 µM; 140,000 compounds, 0.61% hits; AID 799;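 active means viability gain under doxorubicin at or above a set limit, the compound median plus 3 SD, cut at about 4.7% in these data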;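 further: MRP-1 overexpressing cells given doxorubicin 25 µM after compound pretreatment; 18-22 h compound pretreatment then 72 h with doxorubicin before readout; 0% = doxorubicin-only wells and 100% = vehicle-treated cells without doxorubicin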
ERb SRC1 inh = ER-beta (human) coactivator binding inhibition; 86,000 compounds, 1.3% hits; TR-FRET ER-beta LBD / SRC1-Cy5 peptide binding; receptor agonist-loaded with 1 µM estradiol; Q92731; AID 633; inhibition, % at 25.6 µM;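 active means compounds whose percent inhibition of the receptor-coactivator binding signal exceeds about 50% in the single-dose screen, limit read from the data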;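 further: 0% = receptor plus peptide wells without compound and 100% = peptide-only wells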
MRP reversal = compounds reversing MRP-mediated drug resistance; H69AR cells + 2 uM doxorubicin, CellTiter-Glo, 72 h; differential viability (reversal), % at 10 µM; 85,000 compounds, 0.04% hits;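 active means viability drop by adding the cancer drug above about 55%, with treated viability meeting a 40% cutoff, limit read from the data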;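 further: viability without doxorubicin minus viability with 2 µM doxorubicin for each compound; larger differential means the compound sensitizes cells more to doxorubicin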
ERa SRC1 inh = blocks coactivator binding to human estrogen receptor alpha; inhibition, % at 25.6 µM; AID 629; P03372; 86,000 compounds, 1.7% hits; TR-FRET ER-alpha LBD / SRC-1 peptide, estradiol-bound; in the data active means inhibition above about 50%;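 further: 0% = receptor plus peptide control and 100% = peptide only without receptor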
Active calls of the source: *; x = no result shown; [ ] = remark or other dose.

SMILES | Smad3 FoxH1 inh | ERa coact pot | MRP-1 activ | ERb SRC1 inh | MRP reversal | ERa SRC1 inh
CCOC(=O)c1c(N)sn(-c2ccccc2)c1=S | -3 | 590*[fluorescence artefact?] | -1 | -2 | 4 | -5
Cc1nn(C)c(C)c1N=Cc1c(O)ccc2ccccc12 | 8 | 96 | -1 | 68*[fluorescence artefact?] | -6 | -4
COc1ccc2c(Cl)c(C(=O)NCCCn3ccnc3)sc2c1Cl | -16 | 276* | -3 | -5 | 7 | 12
Cc1ccc(CNC(=O)c2cc3c(=O)n(C)c4ccccc4c3n2C)cc1 | 12 | 291*[fluorescence artefact?] | 0 | 42 | -2 | 39
Cc1ccc(-c2n[nH]c(=S)n2/N=C/C=C/c2ccccc2[N+](=O)[O-])cc1 | 23 | 323* | -2 | 47 | -2 | 53*[fluorescence artefact?]
C[C@@H](CNC(N)=O)NC(N)=O | -19 | x | x | x | x | x
O=C1c2oc3ccccc3c(=O)c2C(c2ccc(Br)cc2)N1c1ncccn1 (centres undefined) | -36 | 316* | x | 27 | -18 | 39
Clc1ccccc1-c1nc(-c2cccnc2)no1 | -6 | 98 | -2 | -8 | -6 | -5
Cc1cc(NC(=O)COc2cccc(C)c2C)no1 | 12 | 96 | 0 | -5 | -1 | 3
COc1ccc(C(=O)COc2ccccc2N2C(=O)C3C4C=CC(C4)C3C2=O)cc1 (centres undefined) | 9 | 59 | -1 | 2 | 6 | 51*[fluorescence artefact?]
c1ccc(-c2cn3c(n2)SCC3)cc1 | 4 | 103 | 0 | -1 | -4 | -8
CC1CCCCC1NC(=O)/C(C#N)=C/c1ccc(OCC(N)=O)cc1 (centres undefined) | x | x | -3 | x | x | x
CSc1ccccc1NC(=O)CSc1nnnn1-c1ccccc1SC | 2 | 116 | -2 | -1 | -12 | -7
c1cncc(-c2nc3cc(Cc4ccc5oc(-c6cccnc6)nc5c4)ccc3o2)c1 | 10 | 207*[fluorescence artefact?] | x | 11 | 2 | -34
N=C(N)c1ccc(-c2ccc(-c3ccc(C(=N)N)cc3)o2)cc1 | 2 | x | x | x | x | x
O=C(O)[C@@H]1O[C@H]1C(=O)O | -4 | x | x | x | x | x
COC(=O)c1ccccc1NC(=O)c1cc(-c2cccs2)on1 | -3 | 251*[fluorescence artefact?] | -3 | 49 | -7 | -2
COc1ccc(C)cc1NC(=O)c1cc2cc3ccc(C)cc3nc2o1 | -2 | 209* | 0 | -20 | 10 | 40
Cc1noc(C)c1COc1ccc(C(=O)OCC(=O)N2c3ccccc3NC(=O)C2(C)C)cc1 | -14 | 54 | -3 | 68* | -14 | 73*
Cc1nc(/N=C(\N)NC(=O)c2ccccc2)nc2ccccc12 | x | x | -2 | x | x | x
CN=C1SC(CC(=O)Nc2ccc(C(C)=O)cc2)C(=O)N1C (centres undefined) | 0 | 52 | x | 71* | 6 | 79*
O=C(COc1ccccc1-c1ccccc1)c1ccccc1 | x | x | 2 | x | x | x
COc1ccc(-c2ccnc(SCC(=O)Nc3ccccn3)n2)cc1 | 9 | 100 | -2 | -19 | 5 | -15
COc1ccc(NC(=O)NC23CC4(C)CC(C)(CC(C)(C4)C2)C3)cc1OC | x | x | 1 | x | x | x
O=C(NCc1ccccc1)C(c1ccc(O)cc1)N(C(=O)Cn1nnc(-c2cccs2)n1)c1ccc2c(c1)OCCO2 (centres undefined) | -10 | 93 | 5.8* | 2 | -8 | -11
SMILES | Smad3 FoxH1 inh | ERa coact pot | MRP-1 activ | ERb SRC1 inh | MRP reversal | ERa SRC1 inh
C[N@@+]1(CC[N@+]2(C)CCC[C@@H]2c2cccnc2)CCC[C@@H]1c1cccnc1 | 91* | x | x | x | x | x
Nn1c(SCC(=O)Nc2ccc(S(=O)(=O)N3CCCC3)cc2)nnc1C(F)(F)F | 0 | 101 | -1 | -5 | 10 | -3
CC1Cc2ccccc2N1C(=O)c1nn(C)cc1Br (centres undefined) | x | x | -2 | x | x | x
CCCC(=O)NC(C)c1nc2ccccc2n1CC (centres undefined) | 7 | 98 | -1 | -11 | 1 | 82*[fluorescence artefact?]
CC(C)(CO[C@@H]1C[C@@H]2CC[C@@]1(C)C2(C)C)[N+](=O)[O-] | -2 | x | x | x | x | x
COC(=O)c1ccc(NC(=O)c2sc3nc(-c4ccccc4)cn3c2C)cc1 | 1 | 537*[fluorescence artefact?] | -2 | 43 | -19 | 39
Cc1ccc(C(c2sc3nc(C)nn3c2O)N2CCN(c3ccccc3F)CC2)cc1 (centres undefined) | 2 | 107 | 1 | 72*[fluorescence artefact?] | 5 | -2
COc1ccccc1-c1nnc2sc(-c3ccc(N(C)C)cc3)nn12 | x | x | -3 | x | x | x
Cc1ccc(C)c(C(=O)Nc2c(C(N)=O)oc3ccccc23)c1 | 11 | 111 | -2 | 90*[fluorescence artefact?] | 17 | -1
CCCc1cc(-c2nc(-c3ccc(Br)cc3)cs2)ccn1 | x | x | 5.0* | x | x | x
COc1ccc(C(=O)NCCCn2ccnc2)cc1 | -4 | 122 | 1 | -3 | -4 | 4
CN(C)CN1C(=O)S/C(=C2\C(=O)N(CN(C)C)c3ccccc32)C1=O | 15 | x | x | x | x | x
OC[C@H](S)CS | 86* | x | x | x | x | x
COc1ccc(-c2cn3c(C)c(C(=O)Nc4ccncc4)sc3n2)cc1 | 8 | 345* | -1 | -2 | 2 | -3
C#CCn1c(=NC(=O)c2ccc(Br)s2)sc2cccc(OC)c21 | -40 | 333*[fluorescence artefact?] | -4 | 43 | 0 | 57*[fluorescence artefact?]
CCc1nnc(NC(=O)CSc2ncnc3c2oc2ccccc23)s1 | -10 | 238*[fluorescence artefact?] | -2 | 16 | 5 | -18
COc1ccc(C(=O)Nc2ccc(S(=O)(=O)Nc3nccnc3OC)cc2)cc1 | x | x | 6.2* | x | x | x
COc1ccc(C2C=C(c3ccc(Cl)cc3)Nc3nc(NC(C)=O)nn32)cc1 (centres undefined) | 4 | 172 | -3 | 22 | 2 | 70*
Cc1onc(-c2ccccc2)c1-c1nc2ccccc2c(=O)o1 | 3 | 95 | 0 | -5 | -14 | -3
Nc1ccc(NC(=O)c2cccs2)c(Cl)c1 | 1 | 237*[fluorescence artefact?] | 0 | -8 | 15 | -6
CCC(c1nnnn1Cc1ccc2c(c1)OCO2)N1CCN(c2ccccc2)CC1 (centres undefined) | -6 | 100 | -3 | 2 | -1 | 4
CN(C)c1ccc(NC(=O)CCCc2ccccc2)cc1 | 3 | 116 | 1 | -10 | -10 | -69
Cc1ccc(OCC(=O)Nc2ccc(N3CCCC3)cc2)cc1C | 11 | -2 | -1 | 82*[fluorescence artefact?] | 1 | 99*[fluorescence artefact?]
Cc1sc(NC(=O)CSc2nnc3scc(-c4ccccc4)n23)c(C#N)c1C | -8 | 224*[fluorescence artefact?] | -1 | 34 | 6 | 37
O=C(Nc1nc(-c2cccc([N+](=O)[O-])c2)cs1)C(c1ccccc1)c1ccccc1 | x | x | 8.9* | x | x | x
COc1ccc(-c2nnc(SCC(=O)Nc3sc4c(c3C#N)CCCC4)n2-c2ccccc2)cc1 | 17 | 230*[fluorescence artefact?] | -8 | 6 | 1 | 5
Cc1cc2c(cc(C(=O)O)n2C)s1 | -6 | 124 | -3 | 38 | -2 | 9
Cn1c(=O)c2c(nc(N/N=C/c3ccccc3C(=O)O)n2C)n(C)c1=O | 10 | x | x | x | x | x
O=C(Nc1ccc(-c2nc3cccnc3s2)cc1)C1CCCO1 (centres undefined) | x | x | -3 | x | x | x
O=C1c2cccnc2C(=O)N1c1cccc(-c2nc3ccccc3o2)c1 | -10 | 59 | -3 | 33 | 14 | 53*[fluorescence artefact?]
